Data published in PubChem BioAssay (NCI).
About 83,000 compounds went through this panel and 20% of them were active in at least one assay; those are over-represented in the sample as a whole.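 Step 1: grow cells in 96-well plates. Step 2: add test compound at a single concentration. Step 3: incubate 48 h. Step 4: record percent growth.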 The source made the active and inactive calls. The calls were made as follows: active = growth percent below 10; inactive = the rest.

tested on: MDA-MB-435 melanoma; assay: NCI-60 one-dose screen, 48 h (100 = growth as untreated, 0 = no growth, -100 = all killed); settings: 10 µM

Row | Compound | growth
1 | C[C@]12CC[C@@H]3c4ccc(OS(=O)(=O)O)cc4CC[C@H]3[C@@H]1CC[C@@H]2NS(=O)(=O)c1ccc(-c2ccccc2)cc1 | 69.4% (inactive)
2 | CCN1CCN(CCC(=O)Nc2cccc(-n3cc(-c4ccncc4)c(-c4ccc(Cl)c(OC)c4)n3)c2)CC1 | -47% (active)
3 | COc1ccc(-c2nnc(SCC(=O)Nc3ccc(C(=O)/C=C/c4ccccc4)cc3)n2-c2ccccc2)cc1OC | 86.1% (inactive)

tested on: SW-620 colon; assay: as above; settings: 10 µM

Row | Compound | growth
4 | COc1ccc(-c2onc(N)c2-c2cc(OC)c3c(c2)OCO3)cc1 | 16.8% (inactive)
5 | C[C@]12CC[C@@H]3c4ccc(O)cc4CC[C@H]3[C@@H]1CC[C@@H]2NS(=O)(=O)c1ccc(C(F)(F)F)cc1 | 69.7% (inactive)
6 | O=C(CSc1nnc(-c2ccc(Cl)cc2)o1)Nc1ccc(C(=O)/C=C/c2ccc(Cl)cc2)cc1 | 101% (inactive)
7 | Cc1cc(CCNC=O)c(C)c2c1sc1ccccc12 | 102% (inactive)
8 | COc1cc2cc(Oc3ccc(NC(=O)c4ccc(Cl)c(C(F)(F)F)c4)cc3)c(C)nc2cc1OC | 34.2% (inactive)
9 | CC(C)(C)c1ccc(S(=O)(=O)N[C@H]2CC[C@H]3[C@@H]4CCc5cc(O)ccc5[C@H]4CC[C@]23C)cc1 | 58.5% (inactive)
10 | COc1cc2cc(Oc3ccc(NC(=O)c4cccc(C(F)(F)F)c4)cc3)c(C)nc2cc1OC | 54.8% (inactive)
11 | COc1ccc(/C=C2\CCCC3=C2NC(N)=NC3c2ccc(OC)c(OC)c2)cc1OC (stereo not drawn) | 40.7% (inactive)
12 | Cc1c(Cl)cccc1NC(=O)CN1CCOCC1 | 94.5% (inactive)
13 | CC(C)(C)OC(=O)N1CCc2c(sc3ncnc(N/N=C/c4ccc(Br)cc4)c23)C1 | 55% (inactive)
14 | CCCCc1oc2ccccc2c1C(=O)c1cc(I)c(OCCN(CC)CC)c(I)c1 | -96.3% (active)
15 | CCc1c2c(nc3ccc(OC(=O)N4CCC(N5CCCCC5)CC4)cc13)-c1cc3c(c(=O)n1C2)COC(=O)[C@]3(O)CC | 41.4% (inactive)
16 | NS(=O)(=O)Oc1ccc(-c2ccc3sccc3c2)cc1 | 99.9% (inactive)
17 | O=C(Nc1ccc(OS(=O)(=O)c2ccccc2)cc1)C1CCCCC1 | 102% (inactive)
18 | S=c1cnc2ccccc2[nH]1 | 91% (inactive)
19 | COc1cc(-c2nn(-c3cccc(NC(=O)NCCNC(=O)c4cccc(C(F)(F)F)c4)c3)cc2-c2ccncc2)ccc1Cl | 36.1% (inactive)
20 | C[C@@H](O)[C@H]1C(=O)N2C(C(=O)O)=C(SCCN=CN)C[C@H]12 | -0.331% (active)
21 | CC[C@@H](C(=O)[C@@H](C)[C@@H](O)[C@H](C)[C@@H]1O[C@@H]([C@@H](CC)C(=O)O)CC[C@@H]1C)C1O[C@]2(C=CC(=O)[C@]3(CC[C@@](C)([C@H]4CC[C@](O)(CC)[C@H](C)O4)O3)O2)[C@H](C)C[C@@H]1C (stereo partly drawn) | 35.2% (inactive)
22 | CCC(c1ccc(OC)cc1)C(CC)c1ccc(O)c(CN2CCN(C)CC2)c1 (stereo not drawn) | 16.6% (inactive)
23 | COc1ccc(C(=O)N2C=Cc3ccccc3C2C#N)cc1 (stereo not drawn) | 99% (inactive)

Row | Compound | growth
24 | Cc1cc(SC#N)cc(C(C)(C)C)c1O | 120% (inactive)
25 | COc1ccc(-c2n[nH]nc2-c2cc(OC)c3c(c2OC)OCO3)cc1 | 19.4% (inactive)
26 | CN1C(C(=O)Nc2ccccn2)=C(O)c2sc(Cl)cc2S1(=O)=O | 95.8% (inactive)
27 | Clc1ccc2c(c1)C(N1CCNCC1)=Nc1ccccc1O2 | 67% (inactive)
28 | CC(C)(C)c1ccc(S(=O)(=O)N[C@H]2CC[C@H]3[C@@H]4CCc5cc(O)c([N+](=O)[O-])cc5[C@H]4CC[C@]23C)cc1 | 89.9% (inactive)
29 | COc1cc(-c2csc(NC(=O)Nc3ccc(Cl)c(C(F)(F)F)c3)n2)cc(OC)c1OC | 18.1% (inactive)
30 | Brc1ccc2c(c1)-c1ccccc1C1=NCCN12 | -34.3% (active)
31 | CC(C)N(CCOc1cccc(-c2nc3sccn3c2-c2ccnc(S(C)(=O)=O)n2)c1)C(C)C | 67.1% (inactive)
32 | Cc1ccc(/C=C/C(=O)C(=O)/C=C/c2ccc(C)cc2)cc1 | 100% (inactive)
33 | O=C(Nc1cc(Cl)cc2c1-c1ccc(Cl)cc1C2O)C(Cl)Cl (stereo not drawn) | 79.5% (inactive)
34 | COc1cc(Cc2cc(-c3ccccc3)n[nH]c2=O)cc(OC)c1OC | 33% (inactive)
35 | Cc1cc(C(C#N)c2ccc(Cl)cc2)c(Cl)cc1NC(=O)c1cc(I)cc(I)c1O (stereo not drawn) | 43.3% (inactive)
36 | C/C=C/C1=CN2C(=O)c3cc(OC4OC(C)C(NC)C(C)(O)C4O)c(C)c(O)c3N=C[C@@H]2C1 (stereo partly drawn) | -14.9% (active)
37 | CNC(=O)c1c(I)c(NC(C)=O)c(I)c(C(=O)O)c1I | 102% (inactive)
38 | COc1ccc(Nc2cnc3cc(NS(=O)(=O)c4ccc(C)cc4)ccc3n2)cc1 | 59.9% (inactive)
39 | COc1cc(-c2nn(-c3ccc(NC(=O)NCCCNC(=O)c4ccccc4)cc3)cc2-c2ccncc2)ccc1Cl | 33.3% (inactive)
40 | OCC1OC(n2ccc3c(NO)ncnc32)C(O)C1O (stereo not drawn) | -3.1% (active)
41 | C[C@]12CC[C@@H]3c4ccc(OS(=O)(=O)O)cc4CC[C@H]3[C@@H]1CC[C@@H]2NS(=O)(=O)c1ccc(-c2ccccc2)cc1 | 75.3% (inactive)
42 | CCN1CCN(CCC(=O)Nc2cccc(-n3cc(-c4ccncc4)c(-c4ccc(Cl)c(OC)c4)n3)c2)CC1 | 10.3% (inactive)
43 | COc1ccc(-c2nnc(SCC(=O)Nc3ccc(C(=O)/C=C/c4ccccc4)cc3)n2-c2ccccc2)cc1OC | 66.4% (inactive)
